Compounds without any hit were thinned out: in the full panel of roughly 79,000, 15% have a hit. Active and inactive are the calls of the source. Rule as the data show it: active = growth inhibition above about 70%; inactive = the rest.
Experiments:
[1] = NCI Yeast Anticancer Drug Screen. Data for the rad52 strain (AID 147);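 also: 0% = growth of vehicle-treated control cultures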; conditions: S. cerevisiae rad52 mutant growth inhibition, hits give high values
Summary of the method: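 Growth of repair-deficient yeast cells was compared between compound-treated and vehicle-treated cultures to give percent inhibition.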

[2] = NCI Yeast Anticancer Drug Screen. Data for the wt1 strain (AID 149);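 also: 0% = growth of vehicle-treated wt1 cultures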; conditions: S. cerevisiae wt1 strain (SPY 50644) growth inhibition, hits give high values
Summary of the method: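 Compounds are added to wt1 yeast cultures. Growth is then measured. Inhibition is expressed relative to vehicle-treated controls.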

[3] = NCI Yeast Anticancer Drug Screen. Data for the rad50EPP+ strain (AID 151);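 also: 0% = growth of vehicle-treated control cultures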; conditions: S. cerevisiae rad50 mutant strain, hits give high values
Summary of the method: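 Measured: growth inhibition of rad50EPP+ yeast. Reference: vehicle-treated controls. Screen uses strains with defined genetic alterations in DNA damage repair or cell cycle control.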

[4] = NCI Yeast Anticancer Drug Screen. Data for the mgt1 strain (AID 153); conditions: S. cerevisiae mgt1 mutant growth inhibition, hits give high values
Summary of the method: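 Compounds were applied to mgt1 mutant yeast, and growth was then compared against vehicle-treated control cultures to give percent inhibition.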

[5] = NCI Yeast Anticancer Drug Screen. Data for the rad50 strain (AID 155);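 also: 0% = growth of vehicle-only cultures of the same strain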; conditions: S. cerevisiae rad50 strain growth inhibition, hits give high values
Summary of the method: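 Inhibition values express reduced yeast growth in compound-treated cultures relative to vehicle-treated controls.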

[6] = NCI Yeast Anticancer Drug Screen. Data for the mec2-1 strain (AID 157); conditions: S. cerevisiae mec2-1 strain, hits give high values
Summary of the method: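 Compounds were applied to mec2-1 yeast cells. Their growth was then compared with that of vehicle-treated cultures to give growth inhibition.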

[7] = NCI Yeast Anticancer Drug Screen. Data for the rad14 strain (AID 159);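 also: 0% = growth of vehicle-treated control cultures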; conditions: S. cerevisiae rad14 strain growth inhibition, hits give high values
Summary of the method: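 A mutant yeast strain defective in DNA damage repair is treated with compound; inhibition of its growth is scored against untreated, vehicle-exposed cultures.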

[8] = NCI Yeast Anticancer Drug Screen. Data for the sgs1 mgt1 strain (AID 161);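 also: 0% = growth of cultures given vehicle only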; conditions: S. cerevisiae sgs1 mgt1 strain, hits give high values
Summary of the method: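 Growth of a repair-deficient yeast mutant was monitored after compound treatment and expressed as inhibition relative to vehicle-treated cultures.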

[9] = NCI Yeast Anticancer Drug Screen. Data for the CLN2oe strain (AID 163);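 also: 0% = growth of vehicle-only control cultures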; conditions: S. cerevisiae CLN2oe strain, hits give high values
Summary of the method: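 Cells of an engineered yeast line with disturbed cell-cycle regulation are treated with compound. Inhibition of growth is then calculated relative to the vehicle-treated reference.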

[10] = NCI Yeast Anticancer Drug Screen. Data for the cln2 rad14 strain (AID 165);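 also: 0% = growth equal to vehicle treated cultures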; conditions: S. cerevisiae cln2 rad14 strain, hits give high values
Summary of the method: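 Strain: cln2 rad14 yeast, altered in cell cycle control and DNA damage repair. Read-out: growth inhibition vs vehicle.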

[11] = NCI Yeast Anticancer Drug Screen. Data for the bub3 strain (AID 167); conditions: S. cerevisiae bub3 mutant strain, hits give high values
Summary of the method: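 Steps: expose the mutant yeast strain to compound; grow alongside vehicle-treated cultures; measure growth; express inhibition against the vehicle cultures.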

[12] = NCI Yeast Anticancer Drug Screen. Data for the wt2 strain (AID 169);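 also: 0% = growth of vehicle-treated yeast cultures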; conditions: S. cerevisiae wt2 strain growth inhibition, hits give high values
Summary of the method: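 Growth of compound-treated yeast is measured and expressed as inhibition relative to vehicle-only controls.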

[13] = NCI Yeast Anticancer Drug Screen. Data for the mlh1 strain (AID 171);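 also: 0% = growth of vehicle-treated control cultures of the same strain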; conditions: S. cerevisiae mlh1 strain growth inhibition, hits give high values
Summary of the method: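 Test agents were incubated with yeast bearing a defined DNA damage repair or cell cycle control alteration; values are growth inhibition normalised to vehicle-treated cultures.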

[14] = NCI Yeast Anticancer Drug Screen. Data for the sgs1 strain (AID 173);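 also: 0% = growth of vehicle-only control cultures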; conditions: S. cerevisiae sgs1 mutant, hits give high values
Summary of the method: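 Strain with an altered DNA repair or cell cycle pathway exposed to compound. Growth then measured. Value = inhibition versus vehicle control.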

[15] = NCI Yeast Anticancer Drug Screen. Data for the mlh1 rad18 strain (AID 175); conditions: S. cerevisiae mlh1 rad18 strain growth inhibition, hits give high values
Summary of the method: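 A repair-deficient yeast strain is exposed to test compound, and growth is scored relative to vehicle-treated controls.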

[16] = NCI Yeast Anticancer Drug Screen. Data for the rad18 strain (AID 177); conditions: S. cerevisiae rad18 mutant growth inhibition, hits give high values
Summary of the method: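 DNA-repair-defective yeast; compound treatment; growth inhibition scored against vehicle.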

[17] = at 5.0 µM (retest, dose inferred, filed as 0.5)
[18] = at 50.0 µM (retest, dose inferred, filed as 5.0)

Measured: growth inhibition

COC(=O)C(=O)c1c(-c2ccc(Cl)c(Cl)c2)[nH]c2[nH]n(-c3ccccc3)c(=O)c2c1=O
active: [3]; at 100.0 µM 76% | [5]; [18] 85% | [5]; at 50.0 µM 93.1% | [6]; at 50.0 µM 82.8% | [8]; [18] 83% | [10]; [18] 81% | [10]; at 50.0 µM 87.5% | [11]; [18] 84% | [11]; at 50.0 µM 82.5% | [15]; [18] 80% | [15]; at 50.0 µM 94.5% | [16]; at 100.0 µM 77%
inactive: [1]; at 1.2 µM -2% | [1]; at 3.7 µM -5% | [1]; at 11.0 µM 37% | [1]; at 33.0 µM 55% | [1]; at 100.0 µM 61% | [2]; at 1.2 µM -1% | [2]; at 3.7 µM -3% | [2]; at 11.0 µM 24% | [2]; at 33.0 µM 54% | [2]; at 100.0 µM 55% | [3]; at 1.2 µM 2% | [3]; at 3.7 µM 0% | [3]; at 11.0 µM 24% | [3]; at 33.0 µM 56% | [4]; at 1.2 µM -2% | [4]; at 3.7 µM -2% | [4]; at 11.0 µM 44% | [4]; at 33.0 µM 68% | [4]; at 100.0 µM 68% | [5]; at 1.2 µM 0% | [5]; at 3.7 µM 27% | [5]; [17] -5% | [5]; at 11.0 µM 22% | [5]; at 33.0 µM 40% | [5]; at 100.0 µM 65% | [6]; at 1.2 µM -2% | [6]; at 3.7 µM -7% | [6]; [17] -7% | [6]; at 11.0 µM 40% | [6]; at 33.0 µM 57% | [6]; [18] 9% | [6]; at 100.0 µM 63% | [7]; at 1.2 µM -1% | [7]; at 3.7 µM -1% | [7]; at 11.0 µM 46% | [7]; at 33.0 µM 62% | [7]; at 100.0 µM 61% | [8]; [17] -3% | [8]; at 50.0 µM 43% | [9]; at 1.2 µM -6% | [9]; at 3.7 µM -13% | [9]; at 11.0 µM 64% | [9]; at 33.0 µM 64% | [9]; at 100.0 µM 58% | [10]; [17] -11% | [11]; at 1.2 µM -3% | [11]; at 3.7 µM -2% | [11]; [17] -38% | [11]; at 11.0 µM 51% | [11]; at 33.0 µM 54% | [11]; at 100.0 µM 55% | [12]; at 1.2 µM 0% | [12]; at 3.7 µM 5% | [12]; at 11.0 µM 44% | [12]; at 33.0 µM 57% | [12]; at 100.0 µM 56% | [13]; at 1.2 µM -2% | [13]; at 3.7 µM -3% | [13]; at 11.0 µM 36% | [13]; at 33.0 µM 57% | [13]; at 100.0 µM 57% | [14]; at 1.2 µM -1% | [14]; at 3.7 µM -1% | [14]; at 11.0 µM 60% | [14]; at 33.0 µM 61% | [14]; at 100.0 µM 65% | [15]; [17] -7% | [16]; at 1.2 µM -3% | [16]; at 3.7 µM -2% | [16]; at 11.0 µM 3% | [16]; at 33.0 µM 49%

CC(=O)O[C@H]1CC[C@@]2(C)C(=CC[C@@H]3C2CC[C@]2(C)C(=O)NC(=O)CC32)C1 (stereo partly specified)
inactive: [1]; at 1.2 µM -33% | [1]; at 3.7 µM -35% | [1]; at 11.0 µM -42% | [1]; at 33.0 µM -29% | [1]; at 100.0 µM -41% | [2]; at 1.2 µM -17% | [2]; at 3.7 µM -7% | [2]; at 11.0 µM -21% | [2]; at 33.0 µM -17% | [2]; at 100.0 µM -21% | [3]; at 1.2 µM -8% | [3]; at 3.7 µM 0% | [3]; at 11.0 µM 25% | [3]; at 33.0 µM 54% | [3]; at 100.0 µM 27% | [4]; at 1.2 µM -28% | [4]; at 3.7 µM -19% | [4]; at 11.0 µM 56% | [5]; at 1.2 µM -31% | [5]; at 3.7 µM -29% | [5]; [17] -21% | [5]; at 11.0 µM -20% | [5]; at 33.0 µM -25% | [5]; [18] -29% | [5]; at 50.0 µM 12.4% | [5]; at 100.0 µM -28% | [6]; at 1.2 µM -21% | [6]; at 3.7 µM -15% | [6]; [17] -44% | [6]; at 11.0 µM -13% | [6]; at 33.0 µM -43% | [6]; [18] -6% | [6]; at 50.0 µM -12.2% | [6]; at 100.0 µM -23% | [7]; at 1.2 µM -29% | [7]; at 3.7 µM -27% | [7]; at 11.0 µM -26% | [7]; at 33.0 µM -11% | [7]; at 100.0 µM -41% | [8]; [17] 21% | [9]; at 1.2 µM 2% | [9]; at 3.7 µM -4% | [9]; at 11.0 µM -16% | [9]; at 33.0 µM -13% | [9]; at 100.0 µM -23% | [10]; [17] -6% | [10]; [18] 13% | [10]; at 50.0 µM 29.5% | [11]; at 1.2 µM -14% | [11]; at 3.7 µM -29% | [11]; [17] 1% | [11]; at 11.0 µM -22% | [11]; at 33.0 µM -20% | [11]; [18] 46% | [11]; at 50.0 µM 9.95% | [11]; at 100.0 µM -31% | [12]; at 1.2 µM 8% | [12]; at 3.7 µM 19% | [12]; at 11.0 µM 46% | [13]; at 1.2 µM 1% | [13]; at 3.7 µM 17% | [13]; at 11.0 µM 57% | [13]; at 100.0 µM 64% | [14]; at 1.2 µM 16% | [14]; at 3.7 µM 40% | [15]; [17] -17% | [15]; [18] 3% | [15]; at 50.0 µM -0.8% | [16]; at 1.2 µM -1% | [16]; at 3.7 µM 0% | [16]; at 11.0 µM 1% | [16]; at 33.0 µM 4% | [16]; at 100.0 µM 0%
active: [4]; at 33.0 µM 76% | [4]; at 100.0 µM 70% | [8]; [18] 74% | [8]; at 50.0 µM 81.5% | [12]; at 33.0 µM 73% | [12]; at 100.0 µM 71% | [13]; at 33.0 µM 75% | [14]; at 11.0 µM 70% | [14]; at 33.0 µM 86% | [14]; at 100.0 µM 79%
